The structures appear in SMILES notation. Active and inactive are the calls of the source.

Assay [1] in a line: E. coli DRC41 culture turbidity changes, primary screen, E. coli filamentation inducer project, strain DRC41, OD650, 48 h (AID 1152).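 Also: E. coli MC1000 strain DRC41 lacking acrAB efflux pump and sulA.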 The following applies: E. coli DRC41 (acrAB sulA), higher = more signal, called active from +8 up or from −8 down.
Assay [2] can be described thus: small-molecule binders of probe aLefty1, primary screen, biochemical, small-molecule microarray, 635/667 nm fluorescence (AID 1153).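 Also: score merges spot fluorescence with signal-to-noise ratio from the scanned slide images.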 The following applies: higher = more signal.
A short description of assay [3]: PSAC antagonists in infected red cells, primary screen, cell-based, P. falciparum Indochina, OD700, 1 h (AID 1154). The following applies: P. falciparum Indochina infected RBC osmotic lysis, higher = more signal, called active from +8 up or from −8 down.
Assay [4] in a line: PSAC antagonists in infected red cells, primary screen, cell-based, P. falciparum Indochina, OD700, 2 h (AID 1155).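 Also: lysis reports solute entry through the parasite surface anion channel PSAC; channel blockers reduce lysis of infected cells.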 The following applies: P. falciparum Indochina infected erythrocytes, osmotic lysis OD700; higher = more signal, called active from +8 up or from −8 down.
Assay [5] can be described thus: osmotic lysis modulators in infected erythrocytes, primary screen, PSAC antagonist project, cell-based, P. falciparum Indochina, OD700, 3 h (AID 1156). The following applies: higher = more signal, called active from +8 up or from −8 down.
The nature of assay [6]: PSAC antagonists in infected red cells, primary screen, cell-based, P. falciparum Indochina, OD700, 18 h (AID 1157). The following applies: P. falciparum Indochina infected erythrocytes, osmotic lysis OD700, 18 h; higher = more signal, called active from +8 up or from −8 down.
A short description of assay [7]: modulators of S6 phosphorylation in cells, primary screen, cell-based, A549, cytoblot, luminescence, serum-stimulated (AID 1158).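 Also: serum-stimulated A549 lung adenocarcinoma cells; signal is phosphorylated S6 detected by cytoblot immunostaining with HRP secondary.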 The following applies: A549 phospho-S6 cytoblot, 5 h, higher = more signal.
Assay [8] deals with NADPH oxidase 2 (Homo sapiens) (UniProt P04839). Put plainly: NOX2-dependent H2O2 signal modulators, primary screen, NOX inhibitor project, cell-based, HEK293-NOX2, PMA-stimulated, Amplex Red fluorescence (AID 1159). Also: test concentration not given here. The following applies: 45 min, higher = more signal, called active from +8 up or from −8 down.
Sequence of NADPH oxidase 2 (Homo sapiens) (P04839 whole entry, looked up): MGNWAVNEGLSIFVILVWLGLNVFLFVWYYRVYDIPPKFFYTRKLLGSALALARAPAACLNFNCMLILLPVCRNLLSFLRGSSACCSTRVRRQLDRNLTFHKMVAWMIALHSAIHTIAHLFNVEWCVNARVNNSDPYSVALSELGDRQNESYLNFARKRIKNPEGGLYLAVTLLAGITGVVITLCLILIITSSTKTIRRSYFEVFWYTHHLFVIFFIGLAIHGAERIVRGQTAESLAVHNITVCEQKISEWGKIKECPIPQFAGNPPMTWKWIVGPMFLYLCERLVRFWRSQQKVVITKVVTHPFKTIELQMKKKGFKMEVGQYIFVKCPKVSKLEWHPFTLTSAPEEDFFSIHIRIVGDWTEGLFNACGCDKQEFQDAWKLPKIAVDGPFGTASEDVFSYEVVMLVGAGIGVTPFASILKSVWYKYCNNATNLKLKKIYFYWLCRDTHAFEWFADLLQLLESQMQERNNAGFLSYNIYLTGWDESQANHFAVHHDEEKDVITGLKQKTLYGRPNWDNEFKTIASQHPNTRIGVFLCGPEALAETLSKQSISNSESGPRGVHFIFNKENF
Assay [9] addresses NADPH oxidase 4 (Homo sapiens) (UniProt Q9NPH5). Put plainly: NOX4-dependent H2O2 signal modulators, primary screen, NOX inhibitor project, cell-based, HEK293-NOX4, tetracycline-induced, Amplex Red fluorescence (AID 1160). The following applies: 45 min, higher = more signal, called active from +8 up or from −8 down.
Assay [10] concerns the target NADPH oxidase 5 (Homo sapiens) (UniProt Q96PH1). The assay can be described thus: NOX5-dependent H2O2 signal modulators, primary screen, NOX inhibitor project, cell-based, HEK293-NOX5, Amplex Red fluorescence (AID 1161). The following applies: HEK293-NOX5, ionomycin, 45 min, higher = more signal.
The nature of assay [11]: A549 cell viability effects, profiling panel, calcein-AM fluorescence, 48 h, basal (AID 1162). Also: test concentration not given here. The following applies: higher = more signal.
Assay [12] can be described thus: adipocyte viability effects, profiling panel, cell-based, 3T3-L1 adipocytes, calcein-AM fluorescence, 48 h, basal (AID 1163). Also: test concentration not given here. The following applies: 3T3-L1 adipocytes viability, higher = more signal.
Assay [13] in a line: HepG2 cell viability effects, profiling panel, calcein-AM fluorescence, 48 h, basal (AID 1164). Also: test concentration not given here. The following applies: higher = more signal.
The nature of assay [14]: MM1S cell viability effects, profiling panel, calcein-AM fluorescence, 48 h, basal (AID 1165).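 Also: viability of MM1S multiple myeloma cells under basal unstimulated conditions; test concentration not given here.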 The following applies: higher = more signal.
Assay [15] is described as follows: basal RPMI8226 viability, no added stimulus, profiling panel, cell-based, calcein-AM fluorescence, 48 h, PK04 Diversity Set (AID 1166).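 Also: cells grown under basal conditions without added stimulus; test concentration not given here.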 The following applies: RPMI8226 myeloma viability, higher = more signal.
Assay [16] can be described thus: basal HepG2 mitochondrial membrane potential changes, profiling panel, cell-based, JC-1 fluorescence, 24 h, 100 nL compound (AID 1167). Also: test concentration not given here. The following applies: higher = more signal.
Assay [17] is described as follows: basal 3T3-L1 adipocyte mitochondrial potential changes, profiling panel, cell-based, JC-1 fluorescence, 3T3-L1 adipocytes, 24 h, 100 nL compound (AID 1168). Also: test concentration not given here. The following applies: JC-1 mitochondrial fluorescence, higher = more signal, called active from +8 up or from −8 down.
Assay [18] is described as follows: basal RPMI8226 mitochondrial membrane potential changes, profiling panel, cell-based, JC-1 fluorescence, 24 h, 100 nL compound (AID 1169). Also: test concentration not given here. The following applies: RPMI8226 myeloma, JC-1 mitochondrial potential fluorescence, higher = more signal.
The nature of assay [19]: basal MM1S mitochondrial membrane potential changes, profiling panel, cell-based, JC-1 fluorescence, 24 h, 100 nL compound (AID 1170). Also: test concentration not given here. The following applies: higher = more signal.
Assay [20] in a line: A549 lung cancer cell viability effects, profiling panel, resazurin fluorescence, 24 h, PK04 Diversity Set (AID 1171). Also: test concentration not given here. The following applies: higher = more signal, called active from +8 up or from −8 down.

Sequence of NADPH oxidase 4 (Homo sapiens) (Q9NPH5 whole entry, looked up): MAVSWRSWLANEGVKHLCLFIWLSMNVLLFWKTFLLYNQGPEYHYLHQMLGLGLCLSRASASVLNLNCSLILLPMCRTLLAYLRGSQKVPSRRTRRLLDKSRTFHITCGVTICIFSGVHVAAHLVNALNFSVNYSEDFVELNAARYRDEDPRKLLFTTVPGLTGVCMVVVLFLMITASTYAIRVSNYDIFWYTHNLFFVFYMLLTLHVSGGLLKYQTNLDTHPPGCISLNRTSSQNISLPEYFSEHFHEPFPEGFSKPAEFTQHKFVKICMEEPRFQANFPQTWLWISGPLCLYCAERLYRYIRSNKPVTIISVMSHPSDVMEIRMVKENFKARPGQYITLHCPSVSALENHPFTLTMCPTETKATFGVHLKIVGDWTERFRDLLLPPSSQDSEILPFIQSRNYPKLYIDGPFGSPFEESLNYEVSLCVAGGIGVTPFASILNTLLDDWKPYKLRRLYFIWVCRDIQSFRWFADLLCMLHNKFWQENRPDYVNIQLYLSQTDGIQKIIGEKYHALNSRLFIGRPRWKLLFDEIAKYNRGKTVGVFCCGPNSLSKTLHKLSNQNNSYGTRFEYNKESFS
Sequence of NADPH oxidase 5 (Homo sapiens) (Q96PH1 whole entry, looked up): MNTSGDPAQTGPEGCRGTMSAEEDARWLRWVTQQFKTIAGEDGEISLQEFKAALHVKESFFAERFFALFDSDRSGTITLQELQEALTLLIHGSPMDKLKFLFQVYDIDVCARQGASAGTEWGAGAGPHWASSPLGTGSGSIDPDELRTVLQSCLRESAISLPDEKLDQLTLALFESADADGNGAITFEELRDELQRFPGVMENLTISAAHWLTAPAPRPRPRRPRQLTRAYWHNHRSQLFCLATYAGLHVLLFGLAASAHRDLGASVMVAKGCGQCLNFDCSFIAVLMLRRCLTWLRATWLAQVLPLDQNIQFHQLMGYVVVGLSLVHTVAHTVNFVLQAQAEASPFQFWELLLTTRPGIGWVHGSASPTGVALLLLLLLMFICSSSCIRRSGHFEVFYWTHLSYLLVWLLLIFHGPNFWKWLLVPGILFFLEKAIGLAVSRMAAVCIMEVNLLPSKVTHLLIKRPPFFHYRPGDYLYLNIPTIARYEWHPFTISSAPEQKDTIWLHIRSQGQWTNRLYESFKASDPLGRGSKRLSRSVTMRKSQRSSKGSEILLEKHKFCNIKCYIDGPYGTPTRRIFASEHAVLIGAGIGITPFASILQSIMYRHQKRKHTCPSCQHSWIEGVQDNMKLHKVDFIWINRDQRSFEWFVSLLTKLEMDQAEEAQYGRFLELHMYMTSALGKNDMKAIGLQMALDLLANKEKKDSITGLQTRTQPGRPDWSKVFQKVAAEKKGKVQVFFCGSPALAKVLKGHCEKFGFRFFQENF

With `COC(=O)[C@@]1(Cc2ccccc2)[C@H]2c3cc(C(=O)N4CCCC4)n(Cc4ccccc4)c3C[C@H]2CN1C(=O)c1ccccc1`, the z-score in [1] is -1.83 (inactive); in assay [3], 3.6 (inactive); in assay [4], 0.945 (inactive); in assay [5] it was 0.365 (inactive); in assay [6] it was 1.03 (inactive); in assay [7] it was -0.276. The z-score in assay [8] is -0.218 (inactive); in [9], -0.0718 (inactive); in assay [10], -1.23; in assay [11], -1.39; in assay [12], 0.988; in assay [13], -0.0065. In addition, the z-score was -2.96 in assay [14]; -4.64 in assay [15]; 0.106 in assay [16]; -1.74 (inactive) in [17]; -0.737 in assay [18]; -0.777 in assay [19]. In [20], the z-score is -3.12 (inactive). The compound further came in with a composite z-score in assay [2] of 0.128.
On to `C=C(COC)C(=O)CC[C@H](OC(=O)c1ccccc1-c1ccccc1C(=O)O)c1ccc(CO)o1`, for which the z-score is -0.093 (inactive) in [1]; 1.77 (inactive) in [3]; 0.404 (inactive) in assay [4]; 1.38 (inactive) in assay [5]; 0.161 (inactive) in [6]; -0.121 in [7]. Also, the z-score in [8] is -0.0961 (inactive); in assay [9] it was -0.0962 (inactive); in assay [10], -0.0437; in assay [11], -0.643; in assay [12] it was -0.398; in [13], -0.985. Also, the z-score in assay [14] was 0.232; in [15], -0.0416; in [16], -1.01; in assay [17], -0.345 (inactive); in [18], 0.12; in assay [19], 0.433. For the same compound, the z-score in assay [20] was -0.256 (inactive). Further, the composite z-score in [2] is -0.0954.
For the compound `CCCC=C(CCC)[C@@H](NS(=O)(=O)c1ccccc1)c1ccc(C(F)(F)F)cc1`, the z-score was -1.51 (inactive) in assay [1]; 4.38 (inactive) in assay [3]; 1.07 (inactive) in [4]; 0.482 (inactive) in [5]; 0.983 (inactive) in assay [6]; -0.0787 in assay [7]. In addition, the z-score was -0.818 (inactive) in assay [8]; -1.19 (inactive) in [9]; 2.67 in assay [10]; -2.27 in assay [11]; -0.287 in [12]; -2.34 in [13]. For the same compound, the z-score was -2.55 in assay [14]; -4.06 in assay [15]; -3.56 in assay [16]; -0.634 (inactive) in assay [17]; -0.981 in assay [18]; -2.47 in [19]. In assay [20], the z-score was -0.795 (inactive). This compound also had a composite z-score in assay [2] of 0.775.
As for `CN(C)C(=O)[C@@]1(CCS(=O)(=O)c2ccccc2)N=C(c2ccc(OCCCO)cc2)O[C@H]1c1ccccc1CN=[N+]=[N-]`, the z-score in [1] was 1.1 (inactive); in assay [3] it was 24 (active); in [4], 4.2 (inactive); in assay [5], 0.344 (inactive); in [6], -0.48 (inactive); in assay [7], 1.12. In addition, the z-score was -1.49 (inactive) in assay [8]; 0.083 (inactive) in assay [9]; -0.558 in assay [10]; 1.29 in assay [11]; 0.828 in [12]; -0.294 in [13]. Further, the z-score in assay [14] is -0.582; in assay [15] it was -0.314; in [16], 0.548; in [17] it was -0.264 (inactive); in assay [18] it was -0.114; in assay [19], -1.31. Further, the z-score in assay [20] was 0.712 (inactive). Moreover, in assay [2], the composite z-score amounted to 0.375.
`COc1ccccc1CN1C(=O)c2ccccc2[C@@H](C(=O)NCC(C)C)[C@@H]1c1ccc(CO)cc1`: the z-score is 1.08 (inactive) in assay [1]; 1.12 (inactive) in assay [3]; 0.157 (inactive) in [4]; 1.23 (inactive) in assay [5]; 0.206 (inactive) in [6]; -0.195 in [7]. Also, the z-score was 1.78 (inactive) in assay [8]; -0.496 (inactive) in [9]; 1.67 in assay [10]; 0.467 in assay [11]; 0.796 in [12]; 0.306 in assay [13]. For the same compound, the z-score in assay [14] was 0.869; in assay [15], -2.01; in assay [16], 0.962; in assay [17] it was -1.09 (inactive); in assay [18], 0.398; in assay [19] it was 0.544. Moreover, the z-score in assay [20] was -0.624 (inactive). The composite z-score in assay [2] is -0.0061.
On to `COc1ccc([Si](C)(C)[C@@H]2[C@@H](CC(=O)N(CCO)Cc3ccccc3)O[C@]3(C(=O)N(C)c4c(Br)cc(C)cc43)[C@H]2C)cc1`, for which the z-score in assay [1] was -1.98 (inactive); in assay [3] it was 26.6 (active); in assay [4], 14.2 (active); in assay [5], 0.233 (inactive); in assay [6], 2.09 (inactive); in assay [7], 0.336. Also, the z-score in assay [8] was -1.91 (inactive); in assay [9], -0.00605 (inactive); in assay [10], -1.28; in [11], -2.07; in [12], -0.0228; in [13], -2.44. The z-score was -2.75 in assay [14]; -4.38 in assay [15]; -2.82 in assay [16]; -0.68 (inactive) in [17]; -1.17 in assay [18]; -2.11 in [19]. In addition, the z-score in assay [20] was -0.99 (inactive). Further, in assay [2], the composite z-score was -0.103.
On to `COc1ccc(C#Cc2ccc3c(c2)[C@]2(C(=O)N3)[C@H](C(=O)O)[C@H]3C(=O)O[C@H](c4ccccc4)[C@H](c4ccccc4)N3[C@@H]2c2ccc(OCCO)cc2)cc1`, for which the z-score in [1] is 0.962 (inactive); in [3], 3.33 (inactive); in assay [4], -0.266 (inactive); in assay [5], -8.91 (active); in [6], -0.097 (inactive); in [7], -0.0207. Further, the z-score was 1.67 (inactive) in [8]; -0.925 (inactive) in [9]; 1.12 in [10]; 0.614 in assay [11]; 0.971 in [12]; 1.27 in assay [13]. Further, the z-score in [14] is -2.45; in assay [15], -4.03; in assay [16], -4.14; in assay [17], -4.58 (inactive); in assay [18] it was -1.23; in [19], -1.27. Moreover, the z-score in assay [20] is 0.982 (inactive). The compound further gave a composite z-score in assay [2] of 0.33.
For the compound `COCCOC(=O)N1C(=O)[C@@]2(c3cc(C#CCC(C(=O)OC)C(=O)OC)ccc31)[C@H](c1ccc(OCCO)cc1)N1[C@H](c3ccccc3)[C@H](c3ccccc3)OC(=O)[C@H]1[C@@H]2C(N)=O`, the z-score in assay [1] was -0.361 (inactive); in assay [3], 5.25 (inactive); in assay [4], 1.58 (inactive); in [5], 0.478 (inactive); in assay [6], 0.59 (inactive); in assay [7], 0.702. The z-score in [8] was 2.17 (inactive); in assay [9], 0.988 (inactive); in assay [10], 0.717; in assay [11] it was 0.462; in assay [12] it was 0.433; in assay [13], 0.322. Besides, the z-score in assay [14] is -2.51; in assay [15], -2.67; in assay [16] it was -0.0777; in assay [17], 1.3 (inactive); in assay [18], -0.72; in assay [19] it was -0.0535. For the same compound, the z-score in assay [20] was 1.18 (inactive). This compound also came in with a composite z-score in assay [2] of -0.147.
`CC(C)C[C@@H]1NC(=O)[C@@H]2C[C@H](C(=O)NCc3ccc(F)cc3)[C@H](c3ccc(O)cc3)N2C1=O`: the z-score in [1] was 0.227 (inactive); in assay [3] it was 1.46 (inactive); in [4], 0.328 (inactive); in assay [5], -1.64 (inactive); in [6], 0.424 (inactive); in assay [7], 0.0668. Besides, the z-score in assay [8] was 0.468 (inactive); in assay [9], -0.106 (inactive); in assay [10] it was 1.18; in assay [11], 0.0054; in assay [12], 0.305; in assay [13], -1.03. Further, the z-score in [14] is -0.199; in assay [15] it was -0.214; in [16], 1.07; in [17] it was 0.0421 (inactive); in assay [18], 0.182; in [19] it was 0.593. For the same compound, the z-score in [20] is 0.149 (inactive). For the same compound, the composite z-score in assay [2] was -0.0559.

These data come from PubChem BioAssay.
